Inconclusive results are not listed. The source made the active and inactive calls. Unless noted, calls come from the whole dose curve; as a rule, active = well fitted curve in the direction sought with a large enough effect; inconclusive = small, poorly fitted or top-dose-only effect, or another doubt; inactive = no such curve, though single readings can be large; an effect the other way counts as inactive or inconclusive.
Assays:
[1] = Cell Viability - BJ (AID 421; calls by dose curve;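 note: potency is the fitted concentration of half-maximal effect; cells exposed to compound for 40 hours at 37 °C before readout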); conditions: BJ fibroblast viability, qHTS
How it was run: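 Normal human BJ foreskin fibroblasts, 1500/well in complete medium, treated 40 hr at 37 °C. Cellular ATP by CellTiter-Glo luminescence; normalized to DMSO and 100 uM tamoxifen, AC50 from Hill fit.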

[2] = Cell Viability - Jurkat (AID 426;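 active = dose-dependent loss of cell ATP signal giving a full or clear fitted curve, ranked by lower potency value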; note: potency is the fitted concentration of half-maximal effect); conditions: qHTS
How it was run: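 Jurkat (Clone E6-1) cells, 5000/well in complete medium, exposed to compounds for 40 hr at 37C; intracellular ATP measured by CellTiter-Glo luminescence after 20 min at room temperature. AC50 from Hill fits.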

[3] = Cell Viability - Hek293 (AID 427;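 active = compounds whose dose-response curve shows a full or clear partial loss of cell viability, called from curve shape rather than a numeric limit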;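 note: potency is the fitted concentration of half-maximal effect; cells exposed to compound for 40 hours at 37 °C before reading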); conditions: qHTS
How it was run: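 HEK293 cells in complete medium were exposed to compound for 40 hr at 37 °C, then cellular ATP was read by CellTiter-Glo luminescence. Data were normalized to DMSO (basal) and 100 uM tamoxifen (100% inhibition), and AC50 came from Hill fits.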

[4] = Cell Viability - HepG2 (AID 433; calls by dose curve;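 note: potency is the fitted concentration of half-maximal effect; potency for ATP loss meaning cytotoxicity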); conditions: qHTS
How it was run: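 ATP luminescence (CellTiter-Glo) after 40 h compound exposure, 37 °C, HepG2, 1500 cells/well, complete medium. Normalized: DMSO = basal, 100 uM tamoxifen = 100% inhibition. AC50 via standard Hill equation.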

[5] = Cell Viability - MRC5 (AID 434; calls by dose curve;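 note: potency is the fitted concentration of half-maximal effect; potency reflects cytotoxicity seen as loss of intracellular ATP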); conditions: MRC5 lung fibroblast viability, qHTS
How it was run: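 qHTS cytotoxicity in human lung fibroblast MRC5 cells; 40 hr treatment, 37 °C; cellular ATP by luciferase luminescence; DMSO = 0%, 100 uM tamoxifen = 100% inhibition; Hill-fit AC50.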

[6] = Cell Viability - SK-N-SH (AID 435; calls by dose curve; note: potency is the fitted concentration of half-maximal effect); conditions: SK-N-SH neuroblastoma cell viability qHTS
How it was run: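 CellTiter-Glo ATP luminescence, 20 min RT read; cells pre-plated 5 hr, compound 40 hr at 37 °C, 1500 cells/well, complete medium. Normalized DMSO = 0, 100 uM tamoxifen = 100% inhibition; Hill-fit AC50.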

[7] = biological target: Mitogen-activated protein kinase 10 (Mus musculus) (UniProt Q61831); test: JNK3 AlphaScreen Assay (AID 530; active = well fitted curve in either direction with a large enough effect, not every such curve was filed as active;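 note: kinase came from lysate of stimulated human HepG2 cells; signal reports phosphorylation of biotinylated GST-cJun 1-79 at Ser73 with 10 µM ATP; % is set by controls: 0 for no effect and ±100 for the full control effect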); conditions: JNK3 lysate, c-Jun phosphorylation; series mostly up to 57.1 µM
How it was run: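 Compound titrations were preincubated 15 minutes at room temperature with substrate, antibody and pre-activated JNK3-containing HepG2 lysate. Reactions were started with 10 uM ATP and stopped with EDTA-containing bead buffer for AlphaScreen detection.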

[8] = Cell Viability - N2a (AID 540); conditions: N2a mouse neuroblastoma cell viability; activity change, negative = cytotoxicity: at 92.2 µM (top of the series);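 note: plate controls were DMSO alone for no effect and tamoxifen control for full effect; nearly all actives have a fitted effect of over 45% in size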
How it was run: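 Mouse neuroblastoma N2a cells, 1500/well, exposed to compounds 40 h at 37 °C in complete medium. Viability measured as cellular ATP by CellTiter-Glo luminescence; AC50 from Hill fits of concentration-response.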

[9] = Cell Viability - NIH 3T3 (AID 541); conditions: NIH 3T3 cell viability, qHTS; activity change, negative = cytotoxicity: at 92.2 µM (top of the series);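 note: plate controls were DMSO alone for no effect and tamoxifen positive control for full effect; nearly all actives have a fitted effect of over 25% in size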
How it was run: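 Mouse NIH 3T3 fibroblasts, 1000 cells/well, rested 5 hr at 37 °C, then exposed to compound for 40 hr at 37 °C in complete medium. Viability read as intracellular ATP by CellTiter-Glo luminescence; AC50 from Hill-equation fits of concentration-response data.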

[10] = Cell Viability - HUV-EC-C (AID 542); conditions: HUV-EC-C endothelial cell viability, qHTS; series mostly up to 92.2 µM; note: % is set by controls: 0 for no effect and ±100 for the full control effect; nearly all actives have a fitted effect of over 35% in size
How it was run: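 HUV-EC-C human vascular endothelial cells, 1000/well, exposed to compound for 40 hr at 37 °C in complete medium. Intracellular ATP was read by CellTiter-Glo luminescence. AC50 came from Hill-equation fits of concentration-response data.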

[11] = Cell Viability - H-4-II-E (AID 543); conditions: H-4-II-E rat hepatoma viability; series mostly up to 92.2 µM; note: % is set by controls: 0 for no effect and ±100 for the full control effect; nearly all actives have a fitted effect of over 35% in size
How it was run: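 Rat hepatoma H-4-II-E cells, 1500 per well, treated 40 h at 37 °C in complete medium. Cellular ATP read by CellTiter-Glo luminescence; AC50 from Hill fits of concentration-response.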

[12] = Cell Viability - SH-SY5Y (AID 544); conditions: SH-SY5Y neuroblastoma cell viability; viability change, negative = cytotoxic: at 92.2 µM (top of the series); note: nearly all actives have a fitted effect of over 55% in size
How it was run: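 SH-SY5Y human neuroblastoma cells (1500/well) incubated 5 h, then compound-treated 40 h at 37 °C in complete medium. Viability read as intracellular ATP by CellTiter-Glo luminescence after 20 min; AC50 from Hill-equation fits of qHTS concentration-response.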

[13] = Cell Viability - Renal Proximal Tubule (AID 545); conditions: renal proximal tubule cells viability, primary cells of rat origin; series mostly up to 91.7 µM; note: nearly all actives have a fitted effect of over 40% in size
How it was run: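 Rat kidney proximal tubule cells, freshly isolated; 1000 cells/well, 5 hr settle, compound 40 hr 37 °C. CellTiter-Glo 20 min RT, luminescence read. AC50 by standard Hill fit.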

[14] = Cell Viability - Mesenchymal (AID 546); conditions: mesenchymal cells viability, qHTS; series mostly up to 91.7 µM;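 note: cells exposed to compound for 40 hours before reading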
How it was run: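 AC50 values reflect the drop in intracellular ATP in a human kidney mesenchymal line derived from normal glomeruli. Treatment lasts 40 hr at 37 °C in complete medium, and the signal comes from CellTiter-Glo luminescence.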

[15] = Cellular Toxicity (caspase-3) HepG2 (AID 654); conditions: HepG2 caspase-3 activation, luminescence; series mostly up to 92.2 µM;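 note: cells exposed to compound for 16 hours before reading; 0% = DMSO alone and 100% = caspase signal from 100 µM tamoxifen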
How it was run: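 HepG2 cells (1500/well) were treated 16 h at 37 °C in complete medium, then caspase 3/7 activity was read by Caspase-Glo luminescence. Data were normalized to DMSO and 100 uM tamoxifen; AC50 came from Hill-equation fits of qHTS concentration-response.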

[16] = Cellular Toxicity (caspase-3) Jurkat (AID 655); conditions: Jurkat caspase-3 activation, luminescence; caspase-3 activation: at 92.2 µM (top of the series), DMSO = 0%, tamoxifen = 100%;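 note: cells exposed to compound for 16 h at 37 °C before reading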
How it was run: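 Luminescent caspase-3/7 readout (aminoluciferin substrate cleavage) in human T-cell leukemia Jurkat cells after 16 hr compound exposure. Concentration-response normalized to DMSO and 100 uM tamoxifen; AC50 by standard Hill equation.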

[17] = Cellular Toxicity (caspase-3) HUV-EC-C (AID 656); conditions: HUV-EC-C cells, caspase-3 activation (apoptosis), vehicle = 0, 100 µM tamoxifen = 100%; series mostly up to 92.2 µM
How it was run: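 Luminescent caspase-3/7 activation (aminoluciferin substrate cleavage) in HUV-EC-C cells after 16 hr compound exposure, 37°C. Signal normalized to DMSO basal and 100 uM tamoxifen as 100%; AC50 from concentration-response fitted with the Hill equation.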

[18] = Cellular Toxicity (caspase-3) SHSY5Y (AID 657); conditions: SH-SY5Y caspase-3 activation, DMSO zero, 10 µM staurosporine = 100%; series mostly up to 91.7 µM;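 note: cells exposed to compound for 16 hours at 37 °C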
How it was run: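 Luminescent caspase-3/7 readout (aminoluciferin release) in SH-SY5Y cells after 16 h compound exposure in complete medium. Activity scaled between DMSO basal and 10 uM staurosporine as 100%; concentration-response fitted to Hill equation for AC50.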

[19] = Cellular Toxicity (caspase-3) BJ (AID 658); conditions: BJ fibroblasts, luminescence, normalized: DMSO 0%, staurosporine 100%; series mostly up to 91.7 µM;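 note: cells exposed to compound for 16 hours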
How it was run: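 Readout: Caspase-Glo 3/7 luminescence increase in BJ cells after 16 hr treatment at 37 °C. Staurosporine and tamoxifen served as positive controls; AC50 values came from Hill modelling of data normalized to DMSO and 10 uM staurosporine.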

[20] = Cellular Toxicity (caspase-3) MRC-5 (AID 659); conditions: MRC-5 cells, luminescence, normalized: DMSO 0%, 10 µM staurosporine 100%; series mostly up to 91.7 µM;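 note: cells exposed to compound for 16 h at 37 °C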
How it was run: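 Concentration-dependent caspase 3/7 activation is measured in human normal lung fibroblasts (MRC-5) following 16-hour treatment. AC50 values come from standard Hill-equation modeling of luminescence normalized to DMSO and 10 uM staurosporine.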

O=C1C=CCCC1
inactive: Potency [1] > 92 µM | Potency [2] > 92 µM | Potency [3] > 92 µM | Potency [4] > 92 µM | Potency [5] > 92 µM | Potency [6] > 92 µM | outcome [7] | activity change, negative = cytotoxicity [8] 3.2% | Potency [9] | Potency [10] | Potency [11] | Potency [12] | Potency [13] | Potency [14] | Potency [15] | caspase-3 activation [16] -0.0925% | outcome [17] | outcome [18] | outcome [19] | outcome [20]

CNC(=O)N(c1ccccc1)c1ccccc1
inactive: Potency [1] > 92 µM | Potency [2] > 92 µM | Potency [3] > 92 µM | Potency [4] > 92 µM | Potency [5] > 92 µM | Potency [6] > 92 µM | outcome [7] | activity change, negative = cytotoxicity [8] -1.02% | Potency [9] | Potency [10] | Potency [11] | Potency [12] | Potency [13] | Potency [14] | Potency [15] | caspase-3 activation [16] 1.82% | outcome [17] | outcome [18] | outcome [19] | outcome [20]

C(=C/c1ccccc1)/c1ccccc1
inactive: Potency [1] > 92 µM | Potency [2] > 92 µM | Potency [3] > 92 µM | Potency [4] > 92 µM | Potency [5] > 92 µM | Potency [6] > 92 µM | outcome [7] | activity change, negative = cytotoxicity [8] -0.717% | Potency [9] | Potency [10] | Potency [11] | Potency [12] | Potency [13] | Potency [14] | Potency [15] | caspase-3 activation [16] 0.745% | outcome [17] | outcome [18] | outcome [19] | outcome [20]

Cc1ccc([N+](=O)[O-])c(N)c1
inactive: Potency [1] > 92 µM | Potency [2] > 92 µM | Potency [3] > 92 µM | Potency [4] > 92 µM | Potency [5] > 92 µM | Potency [6] > 92 µM | outcome [7] | activity change, negative = cytotoxicity [8] -4.55% | Potency [9] | Potency [10] | Potency [11] | Potency [12] | Potency [13] | Potency [14] | Potency [15] | caspase-3 activation [16] 1.25% | outcome [17] | outcome [18] | outcome [19]

c1ccc2c(c1)Oc1ccccc1S2
inactive: Potency [1] > 92 µM | Potency [2] > 92 µM | Potency [3] > 92 µM | Potency [4] > 92 µM | Potency [5] > 92 µM | Potency [6] > 92 µM | outcome [7] | activity change, negative = cytotoxicity [8] -9.06% | Potency [9] | Potency [10] | Potency [11] | Potency [12] | Potency [13] | Potency [14] | Potency [15] | caspase-3 activation [16] -0.252% | outcome [17] | outcome [18] | outcome [19]

CC(=O)c1cc(C)oc1C
inactive: Potency [1] > 92 µM | Potency [2] > 92 µM | Potency [3] > 92 µM | Potency [4] > 92 µM | Potency [5] > 92 µM | Potency [6] > 92 µM | outcome [7] | activity change, negative = cytotoxicity [8] -1.61% | Potency [9] | Potency [10] | Potency [11] | Potency [12] | Potency [13] | Potency [14] | Potency [15] | caspase-3 activation [16] 0.691% | outcome [17] | outcome [18] | outcome [19] | outcome [20]

O=[N+]([O-])c1ccc(Cl)cc1Cl
inactive: Potency [1] > 92 µM | Potency [2] > 92 µM | Potency [3] > 92 µM | Potency [4] > 92 µM | Potency [5] > 92 µM | Potency [6] > 92 µM | outcome [7] | activity change, negative = cytotoxicity [8] 10.8% | Potency [9] | Potency [10] | Potency [11] | Potency [12] | Potency [13] | Potency [14] | Potency [15] | caspase-3 activation [16] 1.63% | outcome [17] | outcome [18] | outcome [19] | outcome [20]

COC(=O)c1ccccc1
inactive: Potency [1] > 92 µM | Potency [2] > 92 µM | Potency [3] > 92 µM | Potency [4] > 92 µM | Potency [5] > 92 µM | Potency [6] > 92 µM | outcome [7] | activity change, negative = cytotoxicity [8] -10.2% | Potency [9] | Potency [10] | Potency [11] | Potency [12] | Potency [13] | Potency [14] | Potency [15] | caspase-3 activation [16] 2.94% | outcome [17] | outcome [18] | outcome [19] | outcome [20]

CCC(C)(C)C(=O)O
inactive: Potency [1] > 92 µM | Potency [2] > 92 µM | Potency [3] > 92 µM | Potency [4] > 92 µM | Potency [5] > 92 µM | Potency [6] > 92 µM | outcome [7] | activity change, negative = cytotoxicity [8] 6.55% | Potency [9] | Potency [10] | Potency [11] | Potency [12] | Potency [13] | Potency [14] | Potency [15] | caspase-3 activation [16] -0.0519% | outcome [17] | outcome [18] | outcome [19] | outcome [20]

Cc1cc(C2(c3cc(C)c(O)cc3C)OS(=O)(=O)c3ccccc32)c(C)cc1O
inactive: Potency [1] > 92 µM | Potency [2] > 92 µM | Potency [3] > 92 µM | Potency [4] > 92 µM | Potency [5] > 92 µM | Potency [6] > 92 µM | outcome [7] | activity change, negative = cytotoxicity [8] -2.09% | Potency [9] | Potency [10] | Potency [11] | Potency [12] | Potency [13] | Potency [14] | Potency [15] | caspase-3 activation [16] 2.78% | outcome [17] | outcome [18] | outcome [19] | outcome [20]

Cc1cccc(Br)c1
inactive: Potency [1] > 92 µM | Potency [2] > 92 µM | Potency [3] > 92 µM | Potency [4] > 92 µM | Potency [5] > 92 µM | Potency [6] > 92 µM | outcome [7] | activity change, negative = cytotoxicity [8] -13.7% | Potency [9] | Potency [10] | Potency [11] | Potency [12] | Potency [13] | Potency [14] | Potency [15] | caspase-3 activation [16] -1.22% | outcome [17] | outcome [18] | outcome [19] | outcome [20]

Reference: PubChem BioAssay (NCATS)
